Laboratory results taken from the supplement of paper PMC9694430.

Legend:
Test in all cases: thermal shift delta Tm vs DMSO control; higher = stronger stabilization (binding)
Conditions in all cases: 12.5 µM; protein concentration 2 µM
LOC_OS01G01410-cb001 = system: LOC_OS01G01410-cb001
Summary of the method: (§1)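 Thermal shift values come from differential scanning fluorimetry on purified rice kinase domains made in E. coli, with melting temperatures obtained from Boltzmann fits. Samples of 19.5 μl held 2 μM kinase, 100 mM potassium phosphate pH 7.5, 150 mM NaCl, 10% glycerol, 5 × SYPRO Orange and compound in DMSO, and were heated from 25°C to 95°C at 0.05°C/s. Each shift is a triplicate mean relative to the DMSO-only protein sample.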

LOC_OS01G02750-cb003 = system: LOC_OS01G02750-cb003
Summary of the method: as §1

LOC_OS01G10900-cb004 = system: LOC_OS01G10900-cb004
Summary of the method: as §1

LOC_OS01G13800-cb001 = system: LOC_OS01G13800-cb001
Summary of the method: as §1

LOC_OS01G14860-cb001 = system: LOC_OS01G14860-cb001
Summary of the method: as §1

LOC_OS01G21960-cb002 = system: LOC_OS01G21960-cb002
Summary of the method: as §1

LOC_OS01G39600-cb002 = system: LOC_OS01G39600-cb002
Summary of the method: as §1

LOC_OS01G48390-cb002 = system: LOC_OS01G48390-cb002
Summary of the method: as §1

LOC_OS01G51400-cb002 = system: LOC_OS01G51400-cb002
Summary of the method: as §1

LOC_OS01G52050-cb004 = system: T1, LOC_OS01G52050-cb004
T1 sequence (whole entry): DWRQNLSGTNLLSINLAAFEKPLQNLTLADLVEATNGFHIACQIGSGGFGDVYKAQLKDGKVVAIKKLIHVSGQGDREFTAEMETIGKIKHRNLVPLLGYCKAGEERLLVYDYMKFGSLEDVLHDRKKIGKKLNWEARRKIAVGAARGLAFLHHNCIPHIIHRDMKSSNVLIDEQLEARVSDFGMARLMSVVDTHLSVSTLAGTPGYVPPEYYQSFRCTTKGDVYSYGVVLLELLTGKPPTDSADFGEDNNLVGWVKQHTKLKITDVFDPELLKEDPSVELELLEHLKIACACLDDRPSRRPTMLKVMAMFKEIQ
Summary of the method: as §1

LOC_OS01G57100-cb003 = system: LOC_OS01G57100-cb003
Summary of the method: as §1

LOC_OS01G60330-cb001 = system: LOC_OS01G60330-cb001
Summary of the method: as §1

LOC_OS01G60700-cb002 = system: LOC_OS01G60700-cb002
Summary of the method: as §1

LOC_OS01G63280-cb003 = system: LOC_OS01G63280-cb003
Summary of the method: as §1

LOC_OS01G67340-cb003 = system: LOC_OS01G67340-cb003
Summary of the method: as §1

LOC_OS01G70970-cb002 = system: LOC_OS01G70970-cb002
Summary of the method: as §1

LOC_OS02G07810-cb001 = system: LOC_OS02G07810-cb001
Summary of the method: as §1

LOC_OS02G08530-cb003 = system: LOC_OS02G08530-cb003
Summary of the method: as §1

LOC_OS02G14120-cb001 = system: LOC_OS02G14120-cb001
Summary of the method: as §1

LOC_OS02G17970-cb001 = system: LOC_OS02G17970-cb001
Summary of the method: as §1
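Note: purified Escherichia coli-expressed rice kinase domain construct.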

| Structure (SMILES) | thermal shift delta Tm (LOC_OS01G01410-cb001) [°C] | thermal shift delta Tm (LOC_OS01G02750-cb003) [°C] | thermal shift delta Tm (LOC_OS01G10900-cb004) [°C] | thermal shift delta Tm (LOC_OS01G13800-cb001) [°C] | thermal shift delta Tm (LOC_OS01G14860-cb001) [°C] | thermal shift delta Tm (LOC_OS01G21960-cb002) [°C] | thermal shift delta Tm (LOC_OS01G39600-cb002) [°C] | thermal shift delta Tm (LOC_OS01G48390-cb002) [°C] | thermal shift delta Tm (LOC_OS01G51400-cb002) [°C] | thermal shift delta Tm (LOC_OS01G52050-cb004) [°C] | thermal shift delta Tm (LOC_OS01G57100-cb003) [°C] | thermal shift delta Tm (LOC_OS01G60330-cb001) [°C] | thermal shift delta Tm (LOC_OS01G60700-cb002) [°C] | thermal shift delta Tm (LOC_OS01G63280-cb003) [°C] | thermal shift delta Tm (LOC_OS01G67340-cb003) [°C] | thermal shift delta Tm (LOC_OS01G70970-cb002) [°C] | thermal shift delta Tm (LOC_OS02G07810-cb001) [°C] | thermal shift delta Tm (LOC_OS02G08530-cb003) [°C] | thermal shift delta Tm (LOC_OS02G14120-cb001) [°C] | thermal shift delta Tm (LOC_OS02G17970-cb001) [°C] |
| --- | --- | --- | --- | --- | --- | --- | --- | --- | --- | --- | --- | --- | --- | --- | --- | --- | --- | --- | --- | --- |
| CC#CC(=O)Nc1ccc2ncnc(Nc3cccc(Br)c3)c2c1 | 2.55 | 1.15 | 2.56 | 0.12 | 1.15 | 0.48 | -0.38 | 2.25 | 0.38 | 1.8 | -0.79 | 0.53 | 1.56 | 0.9 | 1.06 | 0.37 | 0.86 | 1.43 | 2.95 | 1.1 |
| C[C@H](Nc1ncnc2[nH]cnc12)c1cc2ccc(F)cc2nc1-c1ccccn1 | 0.51 | 2.1 | 0.26 | 0.16 | 0.16 | 0.92 | -0.54 | 0.94 | 0.64 | 0.37 | 2.29 | 1.36 | 2.33 | 0.52 | 0.95 | 0.17 | 0.74 | 0.28 | 0.28 | 0.95 |
| Cn1c(=O)c(Oc2ccc(F)cc2F)cc2cnc(NC(CCO)CCO)nc21 | 0.37 | 0.46 | 1.21 | 0.21 | 0.44 | 0.89 | 0.22 | -0.01 | -0.14 | 0.02 | 1.18 | 0.87 | 1.45 | 0.27 | 0.29 | 0.4 | 0.02 | 1.22 | 1.36 | 1 |
| CCn1c(-c2nonc2N)nc2c(C#CC(C)(C)O)ncc(OC[C@H]3CCCNC3)c21 | 1.38 | 0.87 | 0.42 | 0.37 | 3.95 | 0.53 | 0.32 | 0.07 | 0.09 | 0.04 | 0.99 | 0.93 | 1.82 | -0.01 | -0.43 | 0.35 | 0.56 | 0.64 | 0.88 | -0.03 |
| CN(C)C[C@@H]1CCn2cc(c3ccccc32)C2=C(C(=O)NC2=O)c2cn(c3ccccc23)CCO1 | 1.3 | 0.71 | 0.95 | 1.16 | 2.41 | 2.83 | 2.85 | 0.62 | -0.02 | -0.62 | 2.1 | 0.51 | 2.42 | 0.43 | 0.03 | 0.53 | 0.54 | 1.19 | 2.29 | 1.69 |
| O=C1NC(=O)/C(=C/c2ccc(-c3ccc(F)cc3O)o2)S1 | 3.59 | 5.21 | 2.81 | 2.09 | 4.25 | 2.37 | 7.64 | 3.1 | 3.89 | 8.12 | 4.13 | 9.64 | 1.12 | 23.4 | 5.05 | 4.18 | 2.79 | 1.57 | 2.56 | 1.7 |
| COc1cccc(-n2c(=O)[nH]c3cc(Cl)n(-c4ccc(-c5cccc(OC)c5O)cc4)c3c2=O)c1 | 0.44 | 1.69 | -0.02 | 0.72 | 0.13 | 0.8 | -0.12 | 1.54 | 0.69 | 0.03 | 1.57 | 1.05 | 0.6 | 0.13 | 0.2 | 0.23 | 0.79 | 0.98 | 0.81 | 0.69 |
| CCn1nc(C2CCN(C(=O)CCO)CC2)nc1-c1cnc(N)c(-c2nnc(C(C)(C)C)o2)n1 | 0.39 | 0.51 | 0.81 | 0.46 | 2.91 | 1.09 | 2.31 | 0.07 | -0.09 | 1.14 | 0.59 | 0.91 | 1.19 | 1.82 | 1.55 | 1.96 | 1.55 | 2.73 | 5.17 | 1.34 |
| O=C1NC(=O)[C@@H](c2cn3c4c(cccc24)CCC3)[C@@H]1c1c[nH]c2ccccc12 [Tivantinib (ARQ 197)] | 0.55 | 0.06 | 0.15 | 0.17 | 0.16 | 0.75 | 0.54 | 0.43 | 0.27 | 0.75 | 1.7 | 0.74 | 0.02 | 0.24 | 0.37 | 0.39 | 0.91 | 0.76 | 0.16 | 0.24 |
| CCN(CC)CCNC(=O)c1c(C)[nH]c(/C=C2\C(=O)Nc3ccc(F)cc32)c1C [Sunitinib] | 3.95 | 1.72 | 0.25 | -0.3 | 1.43 | 2.21 | 2.9 | 1.72 | 0.22 | 7.91 | -0.24 | 9.23 | 0.91 | 0.49 | 4.15 | 6.85 | 0.37 | 4.95 | 7.49 | 0.22 |
| O=C(Nc1ccc(OC(F)(F)F)cc1)c1sccc1NCc1ccnc2ccccc12 | 1.17 | 2.66 | 0.51 | 0.57 | 0.78 | 0.12 | 1.45 | 1 | 0.94 | 3.68 | 0.93 | 2.48 | 0.05 | 6.18 | 0.22 | 1.27 | 1.03 | 0.68 | 0.49 | 0.48 |
| COC(=O)Nc1ccc(-c2nc(N3CCOCC3)c3cnn(C4CCN(C(=O)OC)CC4)c3n2)cc1 | 0.48 | 0.7 | 1.9 | 0.44 | 0.21 | 0.37 | -0.17 | 0.23 | -0.05 | 0.25 | 2.22 | 0.77 | 0.54 | 0.41 | 0.13 | 0.2 | 0.91 | 0.58 | -0.24 | 0.43 |
| C#Cc1cccc(Nc2ncnc3cc4c(cc23)OCCOCCOCCO4)c1 [Icotinib] | -0.52 | 0.8 | 0.96 | 0.01 | 0.16 | 0.74 | 2.84 | 2.19 | 0.45 | 0.36 | 2.43 | 0.51 | 1.16 | 0.89 | 0.11 | 0.61 | 0.45 | 1.31 | 2.16 | 1.61 |
